High-throughput results: PubChem BioAssay, NMMLSC
Only some compounds are listed: those with a hit (about 1.9% of all), similar ones and a draw of the others.
FPRL1 ligand – ligands of human FPRL1, also counter-screen for FPR ligands; FPRL1-expressing cells, fluorescent ligand binding inhibition, flow cytometry; inhibition, % (no concentration beside the values); hit rate 0.3% among 24,000;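 also: 0% = buffer alone and 100% = receptor blocker peptide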
VLA-4 antagonist – inhibition of LDV-FITC ligand binding to human VLA-4 integrin; P13612; inhibition, % at 10 µM (by protocol); AID 529; hit rate 0.2% among 24,000; Jurkat cells, LDV-FITC binding with Mn2+, flow cytometry; 100% = Mn2+-driven binding gain fully reversed;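 active = inhibition above 50%; inconclusive = compound itself fluorescent, judged against control cell fluorescence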;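 also: 0% = Mn2+ stimulated cells lacking compound and 100% = ligand binding without Mn2+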
Target sequence (P13612 whole entry, looked up): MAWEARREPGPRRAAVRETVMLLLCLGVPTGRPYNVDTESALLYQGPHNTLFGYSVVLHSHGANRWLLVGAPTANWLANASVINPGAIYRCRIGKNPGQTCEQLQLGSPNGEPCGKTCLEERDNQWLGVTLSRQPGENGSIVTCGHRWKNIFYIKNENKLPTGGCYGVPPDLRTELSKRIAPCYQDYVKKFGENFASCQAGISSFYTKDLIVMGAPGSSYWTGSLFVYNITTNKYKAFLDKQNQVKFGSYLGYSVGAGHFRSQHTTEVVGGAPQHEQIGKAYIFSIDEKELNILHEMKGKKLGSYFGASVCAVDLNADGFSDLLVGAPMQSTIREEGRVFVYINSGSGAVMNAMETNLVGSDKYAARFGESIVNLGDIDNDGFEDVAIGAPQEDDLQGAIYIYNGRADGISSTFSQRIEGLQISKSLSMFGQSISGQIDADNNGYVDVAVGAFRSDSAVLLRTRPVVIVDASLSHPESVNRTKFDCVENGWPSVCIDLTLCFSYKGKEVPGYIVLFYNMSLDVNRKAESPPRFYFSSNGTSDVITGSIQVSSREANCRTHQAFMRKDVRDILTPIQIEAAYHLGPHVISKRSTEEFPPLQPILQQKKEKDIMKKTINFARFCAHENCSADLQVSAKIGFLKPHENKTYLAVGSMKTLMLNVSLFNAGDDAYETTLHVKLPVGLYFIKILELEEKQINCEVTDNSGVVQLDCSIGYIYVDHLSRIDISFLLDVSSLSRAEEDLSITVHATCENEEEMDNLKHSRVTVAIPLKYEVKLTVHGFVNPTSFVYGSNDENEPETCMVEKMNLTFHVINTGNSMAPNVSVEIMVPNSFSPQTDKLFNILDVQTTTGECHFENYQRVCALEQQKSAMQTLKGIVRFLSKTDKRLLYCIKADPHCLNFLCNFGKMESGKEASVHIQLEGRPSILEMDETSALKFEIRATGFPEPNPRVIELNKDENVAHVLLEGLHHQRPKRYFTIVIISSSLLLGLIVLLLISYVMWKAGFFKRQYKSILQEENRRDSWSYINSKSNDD
Jurkat autofluor – counter-screen for VLA-4 integrin: compound autofluorescence in Jurkat cells. fluorescence ratio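 (tested at 10 µM compound in the well)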. hit rate 0.61% among 24,000. flow cytometry; active compounds read high; 1 = vehicle-only cell background;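 active = fluorescence ratio above 2.44, which is 1 plus 3 SD of all ratios; inconclusive = signal too bright to measure linearly, ratio around 10 or more; inactive = fluorescence ratio below 2.44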;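 also: green fluorescence of cells measured with 488 nm excitation and 530 nm emission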
VLA-4 agonist – allosterically activates the human VLA-4 integrin; Jurkat cells, LDV-FITC binding, flow cytometry; P13612; activation, % at 10 µM (by protocol); 24,000 tested, under 10 active;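 active = fluorescent ligand binding to cells raised by more than 40% of the manganese-induced maximum; inconclusive = compound's own fluorescence above 85% of the ligand control signal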;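 also: 0% = ligand binding without compound and 100% = manganese-stimulated maximal binding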
FPR ligand – binds the human formylpeptide receptor FPR; P21462; FPR-expressing cells, fluorescent ligand binding, flow cytometry; inhibition, % (test concentration not listed); hit rate 0.74% among 24,000;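 also: 0% = buffer wells and 100% = receptor blocker peptide wells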
Prostate diff – promotes differentiation of LNCaP prostate cells; flow cytometry side scatter, 4 d; side scatter shift, % at 10 µM; hit rate 0.56% among 24,000; AID 795;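 active = side scatter shift above 30%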;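 also: androgen-responsive LNCaP prostate cancer cells in charcoal-stripped serum medium; percent of cells past a gate set so DMSO wells show 10% shift; higher shift means more granular cells and more differentiation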
* hit, by the source's call. Rule as the data show it, unless noted: active = inhibition above about 30%; inconclusive = no clear call, values can overlap the other calls; inactive = below that.

Screening CCCOc1ccc(C(CC(=O)O)NC(=O)C23CC4CC(CC(C4)C2)C3)cc1 (configuration not stated) returned VLA-4 antagonist 113*, Jurkat autofluor 1.1 and VLA-4 agonist -26.
For N#Cc1c(C(F)(F)F)cc(-c2ccccc2)nc1SCc1nc(N)nc(N2CCOCC2)n1 the results were FPRL1 ligand 47*, VLA-4 antagonist inconclusive, Jurkat autofluor 8.7*, VLA-4 agonist inconclusive, FPR ligand inconclusive and Prostate diff 13.
Screening O=C(NCC1CCCO1)c1sc(=S)n2c1[nH]c(=O)c1ccc(C(=O)N3CCCCC3)cc12 (configuration not stated) returned FPRL1 ligand -1, VLA-4 antagonist -37, Jurkat autofluor 1, VLA-4 agonist -1, FPR ligand -1 and Prostate diff 11.
CCOCCCNC(=O)C1CCCCN1S(=O)(=O)c1ccc(F)cc1 (configuration not stated) was read as FPRL1 ligand -4, VLA-4 antagonist -6, Jurkat autofluor 0.95, VLA-4 agonist 1, FPR ligand -5 and Prostate diff 2.
CCCOc1ccc(C2C(C(=O)c3ccco3)=C(O)C(=O)N2CCN2CCOCC2)cc1OC (configuration not stated) was read as FPRL1 ligand -4 and FPR ligand 20.
`COC(=O)c1oc2ccc(Br)cc2c1NC(=O)CN1CCN(C)CC1` gave FPRL1 ligand 9, VLA-4 antagonist 6, Jurkat autofluor 1.1, VLA-4 agonist 3, FPR ligand 0 and Prostate diff 31*.
CCCOc1ccc(N)cc1N was read as FPRL1 ligand -16, VLA-4 antagonist inconclusive, Jurkat autofluor 7.9*, VLA-4 agonist inconclusive, FPR ligand -4 and Prostate diff 16.
Screening Cc1ccc(NC(=O)C2C3C=CC4(CN(Cc5cccnc5)C(=O)C24)O3)cc1F (configuration not stated) returned FPRL1 ligand 3, VLA-4 antagonist 9, Jurkat autofluor 1, VLA-4 agonist -2, FPR ligand 1 and Prostate diff 7.
For N#CC1=C(N)SC(N)=C(C#N)C1c1ccc(C(F)(F)F)cc1 the results were FPRL1 ligand 10, VLA-4 antagonist -54, Jurkat autofluor 1.2, VLA-4 agonist 12, FPR ligand -2 and Prostate diff 2.
`Cc1ccc(NC(=O)CCn2cccc2)cc1Cl` gave FPRL1 ligand -4, VLA-4 antagonist 9, Jurkat autofluor 1.1, VLA-4 agonist 2, FPR ligand -2 and Prostate diff 9.
Screening CC(C)c1cc(C(=O)Nc2cccc(Cl)c2)no1 returned FPRL1 ligand 3, VLA-4 antagonist 7, Jurkat autofluor 1.1, VLA-4 agonist 0, FPR ligand -1 and Prostate diff 8.
Screening Cc1cccc(-c2nsc(SCC(=O)Nc3nccs3)n2)c1 returned FPRL1 ligand -11, VLA-4 antagonist 13, Jurkat autofluor 1.1, VLA-4 agonist -5, FPR ligand -2 and Prostate diff 34*.
`CCC(CC)C(=O)Nc1c2cnn(-c3ccccc3)c2nc(=O)n1-c1ccccc1` gave FPRL1 ligand 4, VLA-4 antagonist 53*, Jurkat autofluor 1.1, VLA-4 agonist -17, FPR ligand 83* and Prostate diff 5.
Cc1cc(C)n(-c2nc3ccccc3nc2Nc2ccc3c(c2)OCO3)n1 was read as FPRL1 ligand -4, VLA-4 antagonist inconclusive, Jurkat autofluor 1.5, VLA-4 agonist inconclusive, FPR ligand -9 and Prostate diff 21.
Screening O=C(Nc1ccc(OC(F)(F)F)cc1)C1CCCN(S(=O)(=O)c2cccnc2)C1 (configuration not stated) returned FPRL1 ligand 0, VLA-4 antagonist 15, Jurkat autofluor 1.1, VLA-4 agonist -13, FPR ligand -3 and Prostate diff 16.
`COC(=O)c1ccccc1NC(=O)c1cnc2sccn2c1=O` gave FPRL1 ligand -2, VLA-4 antagonist inconclusive, Jurkat autofluor 1, VLA-4 agonist inconclusive, FPR ligand 0 and Prostate diff 9.
Screening CCOC(=O)c1c(C)oc2c1c(C=NCc1ccccn1)c(O)c1ccccc12 returned FPRL1 ligand -39, VLA-4 antagonist inconclusive, Jurkat autofluor 2.9*, VLA-4 agonist inconclusive, FPR ligand -4 and Prostate diff 5.
Screening CCCOc1ccc(C2C(C(=O)c3ccc(C)o3)=C(O)C(=O)N2Cc2cccnc2)cc1 (configuration not stated) returned FPRL1 ligand 11, VLA-4 antagonist -16, Jurkat autofluor 1.1, VLA-4 agonist -7, FPR ligand 52* and Prostate diff 4.
`CCOc1cc(C(=O)NCc2nnc(SCC(=O)OC)n2C)cc(OCC)c1OCC` gave FPRL1 ligand 75*, VLA-4 antagonist 0, Jurkat autofluor 1, VLA-4 agonist 0, FPR ligand 9 and Prostate diff 2.
Screening COc1ccc(-c2cn3cccnc3n2)cc1NC(=O)C1CCCC1 returned FPRL1 ligand 74*, VLA-4 antagonist -4, Jurkat autofluor 1.1, VLA-4 agonist -4, FPR ligand 2 and Prostate diff 13.
Screening CCCCCOC(=O)C1=C(C)N(C)C(=O)NC1c1cc(Br)c(O)c(OC)c1 (configuration not stated) returned FPRL1 ligand 1, VLA-4 antagonist -8, Jurkat autofluor 1.1, VLA-4 agonist -7, FPR ligand -3 and Prostate diff 8.
For O=C1c2ccccc2C(O)(Cc2ccccc2)N1c1ccc2c(c1)OCO2 (configuration not stated) the results were FPRL1 ligand 8, VLA-4 antagonist 9, Jurkat autofluor 1.2, VLA-4 agonist -3, FPR ligand 11 and Prostate diff 21.
`O=C(COC(=O)C1CC1)c1c[nH]c2ccccc12` gave FPRL1 ligand 6, VLA-4 antagonist 0, Jurkat autofluor 1.1, VLA-4 agonist -1, FPR ligand -2 and Prostate diff 6.
CCOc1ccc(C2C(C(=O)c3ccco3)=C(O)C(=O)N2Cc2cccnc2)cc1 (configuration not stated) was read as FPRL1 ligand 5 and FPR ligand 50*.
CCOC(=O)c1[nH]c2ccc(Br)cc2c1NC(=O)CCN1CCC(C(=O)OCC)CC1 was read as FPRL1 ligand -1, VLA-4 antagonist 0, Jurkat autofluor 0.98, VLA-4 agonist -7, FPR ligand 8 and Prostate diff 8.
For CCN(CC)c1ccc2c(c1)CCCN2 the results were FPRL1 ligand -23, VLA-4 antagonist inconclusive, Jurkat autofluor 4.5*, VLA-4 agonist inconclusive, FPR ligand -9 and Prostate diff 14.
For O=C(CNS(=O)(=O)c1ccc(Br)s1)N1CCC(N2CCCCC2)CC1 the results were FPRL1 ligand -2, VLA-4 antagonist -20, Jurkat autofluor 1, VLA-4 agonist 6, FPR ligand 2 and Prostate diff 3.
